Compounds with a hit are over-represented: about 3.2% of the library has one in this group of screens.
MsrA inh = bovine MsrA enzyme inhibitors, primary screen, biochemical, absorbance, HTS; Methionine sulfoxide reductase A (Bos taurus); purified bovine MsrA, absorbance read-out; actives 0.75% (n = 360,000); inhibition, % at 15.5 µM; in the data active means inhibition above about 4.5%;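 further: 0% = vehicle wells with enzyme and 100% = reference inhibitor wells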
PG9 binder = binders of HIV-1 gp120 antibody PG9, primary screen, biochemical, TR-FRET. actives 0.43% (n = 360,000). inhibition, % at 6.7 µM. HIV-1 gp120 / PG9 antibody interaction. TR-FRET gp120-PG9 antibody binding; in the data active means inhibition above about 8.5%
sPLA2-III inh = human group III sPLA2 inhibitors, primary screen, biochemical, QFRET, BODIPY PC-A2 liposome substrate. Group 3 secretory phospholipase A2 (Homo sapiens), Q9NZ20. QFRET BODIPY PC-A2 liposome hydrolysis, fluorescence. inhibition, % at 12.2 µM. actives 0.56% (n = 370,000). AID 743126, 2013;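 active means inhibition above mean plus 3 SD of compounds lying within the high and low control bounds, cut at about 19% in these data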;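 further: 0% = median of test compound wells and 100% = no enzyme DMSO wells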
Target sequence (Q9NZ20 whole entry, looked up): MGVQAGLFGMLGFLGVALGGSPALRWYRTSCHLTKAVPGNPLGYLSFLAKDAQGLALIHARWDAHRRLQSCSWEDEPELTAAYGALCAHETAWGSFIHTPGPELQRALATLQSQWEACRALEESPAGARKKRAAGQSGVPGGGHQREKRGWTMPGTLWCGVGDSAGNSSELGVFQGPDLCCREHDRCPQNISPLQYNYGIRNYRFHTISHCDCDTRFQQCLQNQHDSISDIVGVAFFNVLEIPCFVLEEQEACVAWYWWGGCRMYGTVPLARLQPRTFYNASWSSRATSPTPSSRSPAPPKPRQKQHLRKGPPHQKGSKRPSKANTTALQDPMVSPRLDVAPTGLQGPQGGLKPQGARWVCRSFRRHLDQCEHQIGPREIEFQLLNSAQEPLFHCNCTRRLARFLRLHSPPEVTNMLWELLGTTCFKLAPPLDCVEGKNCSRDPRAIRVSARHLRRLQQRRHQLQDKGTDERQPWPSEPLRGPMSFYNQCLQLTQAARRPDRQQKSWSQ
rCAG RNA binder = binders of r(CAG) RNA repeats, primary screen, biochemical, fluorescence; inhibition, % at 3 µM; actives 1.3% (n = 370,000); r(CAG) RNA repeat, TO-PRO-1 dye displacement fluorescence; AID 651821, 2012;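 active means inhibition above the plate cutoff, the mean of all test compounds on that plate plus 3 SD, cut at about 35% in these data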;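 further: 0% = DMSO alone and 100% = 100 µM mitoxantrone as full dye displacement; higher means more dye released from RNA so lower well fluorescence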
MsrA act = bovine MsrA enzyme activators, primary screen, biochemical, absorbance, HTS; Methionine sulfoxide reductase A (Bos taurus); purified bovine MsrA, absorbance read-out; activation, % at 10.6 µM; actives 0.3% (n = 360,000); in the data active means activation above about 7.5%;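 further: 0% = vehicle and 100% = reference activator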
rCAG binder conf = small molecules binding CAG repeat RNA – biochemical, fluorescence, confirmation | actives 70% (n = 4,300) | shares compounds with rCAG RNA binder | inhibition, % at 3 µM | r(CAG) RNA repeat, TO-PRO-1 dye displacement fluorescence;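 active means inhibition above a per-plate cutoff, the mean inhibition of sample wells plus 3 SD, cut at about 35% in these data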;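 further: loss of TO-PRO-1 fluorescence as compound displaces dye from 1x1 AA loop RNA; 0% = DMSO only wells and 100% = 100 µM mitoxantrone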
DNA CAG counter = displacement of TO-PRO-1 from CAG DNA duplex, counter-screen for rCAG RNA repeat binder project, biochemical, fluorescence, TO-PRO-1 dye, d(CAG) DNA oligo. inhibition, % at 3 µM. shares compounds with rCAG RNA binder. d(CAG) DNA oligo TO-PRO-1 dye displacement. actives 94% (n = 4,300);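 active means inhibition above its plate's cutoff, the mean test-well inhibition plus 3 SD, cut at about 4.8% in these data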;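 further: 0% = DNA dye mix with DMSO and 100% = 100 µM mitoxantrone; hits displace the dye from DNA and so lower well fluorescence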
DNA CAG DR = inhibitors of DNA CAG/GTC TO-PRO-1 complex, dose response, counter-screen for rCAG RNA repeat binder project, biochemical, fluorescence, TO-PRO-1 dye. shares compounds with rCAG RNA binder. DNA CAG/GTC duplex TO-PRO-1 dye displacement fluorescence. IC50, µM. actives 20% (n = 250). AID 686960, 2013; in the data active means IC50 below about 10 µM
* hit, by the source's call; i = inactive; . = no result given.

SMILES	MsrA inh	PG9 binder	sPLA2-III inh	rCAG RNA binder	MsrA act	rCAG binder conf	DNA CAG counter	others
Cc1cc(NC(=O)CSc2nnc(-c3ccncc3)n2-c2ccc(F)cc2)no1	-1	1	-2	-2	1	.	.
CCN1C(=O)S/C(=C/c2c(OCc3ccc(C(=O)O)cc3)ccc3ccccc23)C1=O	0	-4	-33	50*	-9	67*	27*
Cc1cc(NS(=O)(=O)c2ccc(NC(=O)CCCOc3ccccc3C)cc2)no1	0	-3	-22	38*	-2	34	8.8*
O=C(O)CCN1C(=O)/C(=C2\C(=O)N(Cc3ccccc3Cl)c3ccccc32)SC1=S	0	-2	-2	3	-1	.	.
COc1cccc2sc(Nc3nnc(-c4ccccc4Cl)o3)nc12	1	1	-3	46*	-4	44*	14*
Cc1nc2ccccn2c1C(=O)N/N=C/c1ccc2c(c1)OCO2	3	-1	-4	-2	-6	.	.
COc1cc2c(cc1OC)C(c1ccccc1)N(Cc1ccc(S(=O)(=O)NC(=O)c3ccco3)cc1)CC2 (stereo not given)	1	1	-16	40*	-3	39*	11*
CCS(=O)(=O)N1CCCC(C(=O)NCc2cccnc2)C1 (stereo not given)	0	-1	1	1	-1	.	.
CSc1nc2c(c(=O)[nH]1)C(c1cccs1)C1=C(CCCC1=O)N2 (stereo not given)	0	-2	1	1	3	.	.
COc1ccccc1OCC(=O)Nc1ccc(S(=O)(=O)Nc2cc(C)on2)cc1	0	0	-15	22	-2	.	.
COC(=O)[C@]12C[C@H](CC(=O)NCc3ccc(C)o3)C(=O)N(CCc3ccc(OC)c(OC)c3)C1=C[C@H](C(C)C)O[C@@H]2C1CC1	.	.	-16	3	.	.	.
CCC(Oc1ccc(C)cc1)C(=O)Nc1ccc(S(=O)(=O)Nc2nccs2)cc1 (stereo not given)	0	-5	-43	53*	-3	33	8.8*
Cc1cccc(N2CCN(C(=O)Cc3c(C(=O)O)[nH]c4ccc(Cl)cc34)CC2)c1C	0	0	-18	50*	-4	72*	37*
COc1ccc(N(CC(=O)Nc2cccc(F)c2)S(=O)(=O)c2c(C)[nH]c(=O)[nH]c2=O)cc1	0	0	2	13	-3	.	.
O=C(CN1C(=O)/C(=C2/SC(=S)N(CCS(=O)(=O)O)C2=O)c2ccccc21)Nc1cccc(Br)c1	-1	-2	-10	73*	-3	80*	49*
O=C(O)COc1ccccc1/C=N/NC(=O)COc1ccc(-c2ccccc2)cc1	1	1	-10	66*	-4	64*	22*
COc1ccc(Oc2ccc(C(F)(F)F)cc2NC(=O)c2ccc(F)cc2)cc1	2	-1	7	3	-3	.	.
CCCOc1cccc(-c2cc(C(=O)NNC(=S)NCC)c3ccccc3n2)c1	0	-2	-16	58*	-1	56*	20*
Cc1c(Nc2nc3ccccc3nc2NS(=O)(=O)c2cccc(Cl)c2)c(=O)n(-c2ccccc2)n1C	3	1	-4	52*	-2	48*	15*
O=C(c1ccc2c(c1)OCO2)N1CCC(Oc2cccnc2)CC1	.	.	12	0	.	.	.
COc1ccc(C2=CC3=C(Br)C(=O)C(C)(OC(=O)c4cccs4)C(=O)C3=CO2)cc1 (stereo not given)	0	-7	-17	49*	-1	45*	21*
CC1(C)CC(=O)C=C(Nc2ccccc2NC(=O)c2ccc(F)cc2F)C1	.	.	-2	0	.	.	.
COc1cccc(/C=C2/SC(=S)N(CCCC(=O)Nc3ccc(O)cc3)C2=O)c1	0	-2	-36	10	-1	.	.
Cc1cccc(/N=C/c2nc(-c3ccccc3Br)oc2O)n1	1	0	-3	2	-7	.	.
O=C(N/N=C/c1ccsc1)c1ccccn1	2	1	0	-2	-8	.	.
SMILES	MsrA inh	PG9 binder	sPLA2-III inh	rCAG RNA binder	MsrA act	rCAG binder conf	DNA CAG counter	others
COc1ccc2[nH]c3c(c2c1)CCN1C(=O)C(CC(=O)NCCC2=CCCCC2)C[C@H](C(=O)N2CCCCC2)[C@@]31C (stereo not given in full)	0	-3	8	3	-9	.	.
Cn1nc(C(=O)Nc2nc3ccc(S(C)(=O)=O)cc3s2)ccc1=O	4	-2	-1	-1	-15	.	.
COc1ccc(-c2csc(NC(=O)c3ccccc3Br)c2C(=O)O)cc1	2	5	3	55*	-4	36*	10*
O=C(O)CSC(=S)N1CCCC1	2	0	1	-1	1	.	.
COc1ccc([C@@]23CCN=C2c2[nH]c4ccccc4c2CCN3)c(N)c1	.	.	0	.	.	.	.
CC(=O)c1ccc(NS(=O)(=O)c2cccc(C(=O)Nc3ccccc3C(=O)O)c2)cc1	2	-3	-22	49*	-1	29	6.4*
CC(=O)NCc1ccc(S(=O)(=O)N/N=C/c2ccc(Br)cc2)cc1	1	0	-4	2	-2	.	.
O=C(N[C@@H](Cc1cccnc1)C(=O)N1CCC[C@H]1C(=O)NCCc1ccccc1Cl)c1ccccc1	0	-1	-1	-1	.	.	.
O=C(Nc1ccc(S(=O)(=O)Nc2cnc3ccccc3n2)cc1)c1ccc(Cl)c([N+](=O)[O-])c1	3	-2	-66	79*	-2	67*	30*
CCN(CC)c1nc(Nc2ccc(Cl)cc2)nc(OCC#N)n1	-1	-1	-3	51*	-2	6	4
CC(C)CSC1=NSC2=NC(=O)/C(=C\c3ccccc3)C(=N)N12	0	0	-19	76*	-3	39*	9.9*
O=C(O)c1ccc(Cl)c(S(=O)(=O)N(Cc2ccccc2)c2ccc(F)cc2)c1	-1	-1	-25	54*	1	48*	13*
CSc1nsc2nc(=O)c(/C=C3\C=Nc4ccccc43)c(N)n12	1	-2	-14	31	-3	.	.
CC1=Nc2ccc(C)cc2/C1=C/c1c(N)n2nc(CC(=O)N3CCOCC3)sc2nc1=O	1	-5	-24	21	-2	.	.
Cc1noc(NS(=O)(=O)c2ccc(NC(=O)CCCOc3ccc(Cl)cc3Cl)cc2)c1C	0	-1	-65	87*	-3	73*	38*
Cc1cc(NC(=O)CSc2sc3c(O)cc(=O)[nH]c3c2C#N)ccc1Br	4	-5	7	51*	-1	59*	32*
COc1ccc(C2Nc3ccccc3C(=O)N2Cc2cccnc2)cc1COc1c(C)cccc1C (stereo not given)	.	.	-3	.	.	.	.
Cc1cccc(C(C)C)c1NC(=O)CSc1cccc[n+]1[O-]	0	1	15	1	-3	.	.

Screening results deposited in PubChem BioAssay by The Scripps Research Institute Molecular Screening Center.
